Reference: PubChem BioAssay (NCI)
About 83,000 compounds went through this panel and 20% of them were active in at least one assay; those are over-represented in the sample as a whole.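 Negative percent growth values reflect cell death: -40 means 40% of the cells present at the start died, and -100 means all died.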 Values without a mark were called inactive. Activity calls are given as the source filed them. Rule for the calls: active = growth percent below 10; inactive = the rest.

Columns and labels:
Experiment in all cases: NCI-60 one-dose screen, 48 h (100 = growth as untreated, 0 = no growth, -100 = all killed)
Conditions in all cases: 10 µM unless noted
[1] = system: SR leukemia
[2] = system: RPMI-8226 leukemia
[3] = system: OVCAR-8 ovarian
[4] = system: OVCAR-5 ovarian
[5] = system: OVCAR-4 ovarian
[6] = system: SK-OV-3 ovarian
[7] = system: IGROV1 ovarian
[8] = system: OVCAR-3 ovarian
[9] = system: HS 578T breast
[10] = system: NCI/ADR-RES ovarian

SMILES	growth [1]	growth [2]	growth [3]	growth [4]	growth [5]	growth [6]	growth [7]	growth [8]	growth [9]	growth [10]
COc1ccc(C/C(C)=C(\c2ccc(Cl)cc2)c2ccc(OCCCN(C)C)cc2)cc1	-31.7% (active)	-2.97% (active)	86.2%	70.8%	92.9%	99.1%	62.8%	79.4%	75.6%	88.7%
COc1cc([C@@H](CCO)C[C@H](C)c2ccc3ccccc3c2)cc(OC)c1OC	24.5%	22.6%	43.5%	70.2%	55.8%	33.8%	51.2%	8.71% (active)	22.2%	16.5%
O=C(NNc1nc2cc(F)ccc2n2c(CN3CCOCC3)ccc12)c1ccccc1	3.49% (active)	10.9%	13.1%	28.9%	-14.9% (active)	27.5%	3.07% (active)	-8.34% (active)	57.9%	5.25% (active)
CN(C)c1ccc(CNCCO)cc1	108%	84.6%	90.6%	67.6%	112%	71.4%	107%	104%	96%	103%
O=C(NN1C(=O)CSC1c1cccc([N+](=O)[O-])c1)c1ccc(NC(=O)c2ccccn2)cc1 (stereo not given)	20.5%	103%	99.5%	92.6%	110%	104%	90%	103%	103%	90.8%
c1ccc(-c2nc3ccccc3[nH]2)c(OCCCCCOc2ccccc2-c2nc3ccccc3[nH]2)c1	2.06% (active)	23.8%	64.3%	92.2%	58.9%	169%	70%	59.7%	89%	63.9%
O=C(/C=C/C12c3ccccc3C(c3ccccc31)C1C(=O)NC(=O)C12)c1ccco1 (stereo not given)	13%	-7.21% (active)	5.8% (active)	44.3%	53.4%	42.7%	26.5%	11.7%	31.4%	42.3%
COc1ccc(Cl)cc1Nc1nc(C(F)(F)F)ccc1C(=O)N/N=C/c1ccc([N+](=O)[O-])cc1	0.718% (active)	-49.7% (active)	9.77% (active)	4.96% (active)	-12.1% (active)	14.5%	-0.273% (active)	-1% (active)	3.18% (active)	2.09% (active)
CCN(CC)CCOc1ccc(/C(=C(\C)Cc2ccc(OC)cc2)c2ccc(OC(=O)NCc3ccccc3)cc2)cc1	-53% (active)	3.04% (active)	68.7%	81.9%	58%	91.2%	77.5%	76.1%	63.2%	78.7%
Cc1ccc(C)c2c1sc1nc(N3CCOCC3)c(C#N)c(=O)n12	63.5%	76.5%	110%	95.8%	76.8%	99.4%	55.9%	89.9%	76.4%	92.2%
Cc1ccc2c(c1)sc1nc(-c3c[nH]c4ccccc34)c(Nc3ccccc3)n12	97.2%	102%	104%	105%	95.8%	-4.12% (active)	104%	99.2%	98.7%	104%
N#Cc1ccccc1-c1ccc(CN2C(=O)S/C(=C\c3ccc(Br)cc3)C2=O)cc1	89.3%	103%	101%	101%	90.2%	94.3%	98.3%	112%	92.3%	94.1%
CS(=O)(=O)Nc1cc(-c2ccc3ncnc(Nc4ccc5c(cnn5Cc5ccccc5F)c4)c3c2)cnc1Cl	35.4%	5.17% (active)	69.7%	37.9%	63.4%	29.9%	-15.8% (active)	13.1%	7.95% (active)	92.2%
COc1cc2c(c(OC)c1OC)C(=O)CC(c1cccc(C(=O)Nc3ccccc3Br)c1)O2 (stereo not given)	64%	68.7%	91.8%	96.5%	70.6%	95.4%	91.6%	97.6%	103%	88.8%
Cc1cccc(NC(=O)N/C(N)=N/c2nc3ccccc3s2)c1	27.1%	26.4%	35.5%	56.4%	56.9%	35.2%	36.9%	8.85% (active)	23.8%	15%
COC1C(O)CC(OC2CC(OC3CC(O[C@@H]4C(=O)c5c(cc6cc(OC7CC(OC8CC(O)C(O)C(C)O8)C(O)C(C)O7)c(C)c(O)c6c5O)CC4[C@H](OC)C(=O)O)OC(C)C3O)OC(C)C2O)OC1C (stereo not given in full)	18%	19%	15.6%	29.3%	44.8%	35.1%	23.7%	18%	23.5%	63%
CCOC(=O)c1ccc[nH]1	94.8%	90.5%	95.9%	78.9%	95.5%	108%	90.6%	115%	95%	95.2%
CCOc1ccc(NC(=O)Nc2ccc(OCC)cc2)cc1	99.4%	109%	103%	111%	112%	103%	110%	105%	101%	106%
COc1cc(/C=C/C(=O)N2CCN(C(=O)c3cc(OC)c(OC)c(OC)c3)CC2)ccc1OCCCOc1cc2c(cc1OC)C(=O)N1CCC[C@H]1C=N2	-15.4% (active)	15.2%	14.1%	8.34% (active)	16%	20.3%	-57.9% (active)	-11.9% (active)	-2.23% (active)	78.6%
CSc1ccc2c3c(n(C[C@H](O)CO)c(=O)c2c1)-c1ccccc1C3=O	1.4% (active)	-17.3% (active)	33.3%	62.2%	85%	81.6%	52.5%	76.5%	83.3%	56%
CN(C)/C(N)=N/N=C(\c1ccccc1)c1ccccn1	85.5%	92.1%	103%	102%	86.6%	113%	93.7%	93.7%	97.8%	98.3%
COC(=O)/C=C1/SC(=Nc2ccc(F)cc2)N(CCc2c[nH]c3ccc(O)cc23)C1=O	-4.72% (active)	4.11% (active)	26.1%	76.3%	30.3%	80.8%	24.6%	21.5%	37.4%	32.7%
CNC(=O)Nc1ccc(-c2ccc3ncnc(Nc4cccc(Cl)c4)c3c2)cc1	27.6%	55.1%	54.6%	55.1%	69.7%	19.3%	12.3%	39.6%	46.5%	57.6%
CN1CCN(Cc2ccc(NC(=O)c3cncc(C#Cc4cnc(N)cc4C#N)c3)cc2C(F)(F)F)CC1	1.8% (active)	12.7%	22.6%	15.8%	23.2%	-14.6% (active)	1.46% (active)	28.4%	-8.07% (active)	66.3%
Cc1nc(N/N=C/c2cn(-c3ccccc3)nc2-c2cc3ccccc3oc2=O)sc1N=Nc1ccccc1	29.9%	89.3%	103%	104%	85.4%	109%	89.1%	92.1%	90.2%	88%
Nc1ncccc1O	65.5%	87%	81%	98.7%	98.4%	107%	67.2%	131%	109%	77%
CCOC(=O)c1[nH]cc2c1CCc1sc(Nc3ccccn3)nc1-2	56.8%	45%	83.1%	109%	72.7%	100%	97.6%	82.2%	95.6%	72.5%
